Compounds without any hit were thinned out: in the full panel of roughly 83,000, 20% have a hit.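 Activity criterion: percent growth below 10, measured after cells in 96-well plates were exposed to a single compound concentration for 48 hours.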 A number with no mark means an inactive call. Calls of active or inactive are those of the source.

Some test systems named below: SK-MEL-2 melanoma; EKVX NSCLC; SN12C renal; UO-31 renal; TK-10 renal; ACHN renal; CAKI-1 renal; A498 renal; CCRF-CEM leukemia; MOLT-4 leukemia; SR leukemia; RPMI-8226 leukemia; OVCAR-8 ovarian; OVCAR-4 ovarian; SK-OV-3 ovarian; IGROV1 ovarian; OVCAR-3 ovarian; OVCAR-5 ovarian; HS 578T breast; NCI/ADR-RES ovarian.
Holding throughout (test): NCI-60 one-dose screen, 48 h (100 = growth as untreated, 0 = no growth, -100 = all killed)
Holding throughout (conditions): 10 µM unless noted

In the case of `CC1(C)N=C(N)N=C(N)N1c1ccc(Cl)c(Cl)c1`, the growth was 64.6% with SK-MEL-2 melanoma; 52.5% in the experiment on EKVX NSCLC; 27.1% with SN12C renal; 48.3% in the experiment with UO-31 renal; 48.5% with TK-10 renal; 28.4% in the experiment with ACHN renal. The growth in the experiment with CAKI-1 renal was 60.8%; in the experiment with A498 renal, 99.1%; with CCRF-CEM leukemia it was 32%; in the experiment with MOLT-4 leukemia it was 34.6%; in the experiment on SR leukemia, 39.5%; with RPMI-8226 leukemia, 48.2%. The growth in the experiment with OVCAR-8 ovarian is 28.7%; with OVCAR-4 ovarian, 54.5%; in the experiment on SK-OV-3 ovarian, 39.5%; in the experiment with IGROV1 ovarian, 41.2%; in the experiment with OVCAR-3 ovarian, 53%.

With `C=C1C(=O)O[C@H]2[C@H]1CC/C(COC(=O)/C=C\C(=O)NCc1ccc(Cn3c(=O)sn(-c4ccc(Cl)cc4)c3=O)cc1)=C\CC[C@@]1(C)O[C@@H]21`, the growth is -64.7% (active) with SK-MEL-2 melanoma; -74.8% (active) with EKVX NSCLC; -96.1% (active) in the experiment with SN12C renal; -100% (active) in the experiment on UO-31 renal; -85.1% (active) in the experiment on TK-10 renal; -100% (active) in the experiment with ACHN renal. Besides, the growth is -69.9% (active) in the experiment on CAKI-1 renal; -15.8% (active) in the experiment on A498 renal; -22.9% (active) in the experiment with CCRF-CEM leukemia; -36.7% (active) in the experiment on MOLT-4 leukemia; -46.3% (active) in the experiment with SR leukemia; -12% (active) with OVCAR-8 ovarian. The growth in the experiment with OVCAR-5 ovarian is -86.2% (active); with OVCAR-4 ovarian, -78.4% (active); in the experiment on SK-OV-3 ovarian it was 52.4%; in the experiment with IGROV1 ovarian, -99.5% (active); with OVCAR-3 ovarian, -97.6% (active); in the experiment on HS 578T breast, -18.2% (active). In addition, the growth with NCI/ADR-RES ovarian was -6.62% (active).

Regarding `Cn1ccnc1C(=O)/C=C/c1ccc(C(=O)Nc2ccc(S(F)(F)(F)(F)F)cc2)cc1`, the growth is 62.7% in the experiment with SK-MEL-2 melanoma; 26.3% in the experiment with EKVX NSCLC; 7.07% (active) in the experiment on SN12C renal; 28.5% with UO-31 renal; 48.8% in the experiment on TK-10 renal; 42.5% with ACHN renal. Also, the growth with CAKI-1 renal is 23.9%; in the experiment on A498 renal it was 38.4%; with CCRF-CEM leukemia it was 3.4% (active); with MOLT-4 leukemia, -5.05% (active); in the experiment on SR leukemia, 1.8% (active); in the experiment on OVCAR-8 ovarian it was 9.86% (active). For the same compound, the growth in the experiment with OVCAR-5 ovarian is 10.2%; in the experiment with OVCAR-4 ovarian, 33.5%; in the experiment on SK-OV-3 ovarian, 61.2%; in the experiment with IGROV1 ovarian, 22.3%; in the experiment with OVCAR-3 ovarian, 2.9% (active); with HS 578T breast, 23.5%. Moreover, the growth in the experiment on NCI/ADR-RES ovarian was 5.47% (active).

Turning to `CNC1(C#N)CCN(Cc2ccccc2)CC1`, the growth with SK-MEL-2 melanoma was 93.2%; in the experiment on EKVX NSCLC, 90.2%; in the experiment with SN12C renal, 93.9%; with UO-31 renal, 80.9%; with TK-10 renal, 272%; with ACHN renal it was 101%. For the same compound, the growth in the experiment with CAKI-1 renal is 72.7%; in the experiment with A498 renal it was 110%; in the experiment with CCRF-CEM leukemia, 108%; in the experiment on MOLT-4 leukemia, 170%; with SR leukemia it was 132%; in the experiment with RPMI-8226 leukemia, 110%. Also, the growth is 113% in the experiment on OVCAR-8 ovarian; 100% with OVCAR-5 ovarian; 103% with OVCAR-4 ovarian; 99.4% in the experiment on SK-OV-3 ovarian; 101% with IGROV1 ovarian; 99.9% with OVCAR-3 ovarian. The growth in the experiment on NCI/ADR-RES ovarian was 103%.

Take `c1ccc([P+](CCCc2n(Cc3ccc4ccccc4c3)c3ccccc3[n+]2Cc2ccc3ccccc3c2)(c2ccccc2)c2ccccc2)cc1`: the growth in the experiment on SK-MEL-2 melanoma was 100%; with EKVX NSCLC, 59.4%; in the experiment on SN12C renal, 55%; in the experiment on UO-31 renal, 61.2%; with TK-10 renal it was 89.2%; in the experiment with ACHN renal it was 81.4%. Moreover, the growth with CAKI-1 renal was 79.9%; in the experiment on A498 renal, 67.2%; in the experiment with CCRF-CEM leukemia it was 43.2%; with MOLT-4 leukemia, 57.6%; in the experiment on SR leukemia, 30.8%; with RPMI-8226 leukemia, 6.9% (active). Also, the growth with OVCAR-8 ovarian is 70.2%; in the experiment with OVCAR-5 ovarian, 60.1%; in the experiment on OVCAR-4 ovarian, 74.4%; with SK-OV-3 ovarian, 84.5%; in the experiment on HS 578T breast, 68.6%; with NCI/ADR-RES ovarian it was 83.7%.

As to `OC(c1cccc(OCc2ccccc2)c1)c1nnc(-c2ccccc2)o1` (stereo not drawn), the growth in the experiment on SK-MEL-2 melanoma is 100%; in the experiment with EKVX NSCLC it was 77.3%; with SN12C renal, 92.8%; in the experiment on UO-31 renal, 68.1%; with TK-10 renal it was 143%; in the experiment with ACHN renal, 92.6%. The growth in the experiment with CAKI-1 renal was 95.2%; in the experiment with A498 renal, 102%; with CCRF-CEM leukemia it was 75.7%; in the experiment on MOLT-4 leukemia it was 105%; with SR leukemia, 92.8%; in the experiment on RPMI-8226 leukemia it was 57.8%. Further, the growth is 102% with OVCAR-5 ovarian; 87.1% in the experiment with OVCAR-4 ovarian; 106% in the experiment with SK-OV-3 ovarian; 91.7% in the experiment with IGROV1 ovarian; 104% in the experiment on OVCAR-3 ovarian; 96.9% in the experiment on HS 578T breast. For the same compound, the growth in the experiment on NCI/ADR-RES ovarian is 89.7%.

As for `C/C(=N\NC(N)=S)c1nc2ccc(Cl)cc2[nH]1`, the growth in the experiment with SK-MEL-2 melanoma was 32.1%; in the experiment with EKVX NSCLC, 63.3%; with SN12C renal it was 48.5%; with UO-31 renal, 41.9%; in the experiment on TK-10 renal, 33.9%; in the experiment with ACHN renal, 19.6%. The growth was 26.9% in the experiment with CAKI-1 renal; 53.3% with A498 renal; 32.8% with CCRF-CEM leukemia; 30.4% in the experiment on MOLT-4 leukemia; 30.5% in the experiment with SR leukemia; 57.6% in the experiment with RPMI-8226 leukemia. Besides, the growth in the experiment on OVCAR-8 ovarian was 39.1%; in the experiment with OVCAR-5 ovarian, 69.8%; in the experiment on OVCAR-4 ovarian, 32.3%; in the experiment on SK-OV-3 ovarian it was 47.1%; in the experiment with IGROV1 ovarian, 58.9%; in the experiment with OVCAR-3 ovarian, 50.1%. Further, the growth in the experiment with NCI/ADR-RES ovarian is 31.1%.

On to `COc1cc2nc(Nc3ccc(F)cc3)nc(N)c2cc1OC`, for which the growth was 91% in the experiment on SK-MEL-2 melanoma; 106% with EKVX NSCLC; 92% in the experiment on SN12C renal; 76.1% in the experiment with UO-31 renal; 95.2% in the experiment with TK-10 renal; 101% with ACHN renal. Besides, the growth in the experiment on CAKI-1 renal is 102%; in the experiment with A498 renal it was 63.6%; in the experiment on CCRF-CEM leukemia it was 81.4%; with MOLT-4 leukemia, 65.3%; in the experiment on SR leukemia, 64.2%; in the experiment on RPMI-8226 leukemia, 76.8%. The growth with OVCAR-5 ovarian was 99.1%; in the experiment on OVCAR-4 ovarian, 97.7%; in the experiment on SK-OV-3 ovarian, 110%; in the experiment with IGROV1 ovarian it was 107%; in the experiment on OVCAR-3 ovarian, 91.3%; with NCI/ADR-RES ovarian it was 87.6%.

The record behind these values is PubChem BioAssay (NCI).
